# In PubChem BioAssay (NCATS):
# Records with an inconclusive call do not appear. Where a call stands in place of a potency, no number is given. Activity calls are given as the source filed them. Calls come from the whole dose curve; as a rule, active = well fitted curve in the direction sought with a large enough effect; inconclusive = small, poorly fitted or top-dose-only effect, or another doubt; inactive = no such curve, though single readings can be large; an effect the other way counts as inactive or inconclusive.
# Experiments:
# [1] = NS1 protein of Zika virus - qHTS assay to identify small molecule inhibitors in human HEK 293 cells (AID 1347053); note: nearly all actives have a fitted effect of over 55% in size; note: potency is the fitted concentration of half-maximal effect
# Outline: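 HEK 293 cells pretreated with compound for 1 h, then infected with ZIKV MR766 (MOI 0.5) for 24 h at 37 C. NS1 detected by TR-FRET with two anti-NS1 antibodies; normalized to uninfected (0%) and infected (100%) wells.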
# [2] = qHTS of pediatric cancer cell lines to identify multiple opportunities for drug repurposing: Primary screen for TC32 cells (AID 1347089); note: nearly all actives have a fitted effect of over 60% in size; note: potency is the fitted concentration of half-maximal effect
# Outline: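 A viability screen of TC32 cells was run over 48 h, with primary MIPE doses spanning 0.78 nM–46 µM and NPC doses 0.59 nM–46 µM. ATP luminescence (CellTiter-Glo) served as the read-out.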
# [3] = qHTS of pediatric cancer cell lines to identify multiple opportunities for drug repurposing: Primary screen for DAOY cells (AID 1347090); note: nearly all actives have a fitted effect of over 55% in size; note: potency is the fitted concentration of half-maximal effect
# Outline: (§1)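 Eight- or eleven-point concentration series, 48 h treatment at 37 degrees C in growth media; readout CellTiter-Glo luminescence. Potency and efficacy were taken from the concentration-response curves.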
# [4] = qHTS of pediatric cancer cell lines to identify multiple opportunities for drug repurposing: Primary screen for SJ-GBM2 cells (AID 1347091); note: potency is the fitted concentration of half-maximal effect
# Outline: as §1
# [5] = qHTS of pediatric cancer cell lines to identify multiple opportunities for drug repurposing: Primary screen for A673 cells (AID 1347092); note: nearly all actives have a fitted effect of over 45% in size; note: potency is the fitted concentration of half-maximal effect
# Outline: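 Titration-based qHTS on A673 cells: MIPE compounds spanned 11 points (0.78 nM to 46 µM final), NPC compounds 8 points (0.59 nM to 46 µM final). Viability after 48 h was measured by ATP luminescence.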
# [6] = qHTS of pediatric cancer cell lines to identify multiple opportunities for drug repurposing: Primary screen for SK-N-MC cells (AID 1347093); note: potency is the fitted concentration of half-maximal effect
# Outline: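 Metabolically active cells were quantified by ATP-dependent luminescence (CellTiter-Glo, 15 min at room temperature) following 48 h treatment. Cells had been plated at 500-1,000 per well and settled for 5 h beforehand.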
# [7] = qHTS of pediatric cancer cell lines to identify multiple opportunities for drug repurposing: Primary screen for BT-37 cells (AID 1347094); note: potency is the fitted concentration of half-maximal effect
# Outline: (§2)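 Primary screen of approved and investigational compounds on cells in growth media at 37 degrees C, 5% CO2. MIPE set at 11-point and NPC set at 8-point dilutions; viability scored by ATP-based luminescence at 48 hours.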
# [8] = qHTS of pediatric cancer cell lines to identify multiple opportunities for drug repurposing: Primary screen for NB-EBc1 cells (AID 1347095); note: potency is the fitted concentration of half-maximal effect
# Outline: as §2
# [9] = qHTS of pediatric cancer cell lines to identify multiple opportunities for drug repurposing: Primary screen for U-2 OS cells (AID 1347096); note: nearly all actives have a fitted effect of over 50% in size
# Outline: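 Cells (500-1,000/well) in growth media were settled 5 h at 37 degrees C, then given compounds for 48 h. Viability was read as CellTiter-Glo luminescence. Primary runs used MIPE at 11 points (0.78 nM-46 µM) and NPC at 8 points (0.59 nM-46 µM); follow-ups used 11 points.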
# [10] = qHTS of pediatric cancer cell lines to identify multiple opportunities for drug repurposing: Primary screen for Saos-2 cells (AID 1347097); note: nearly all actives have a fitted effect of over 40% in size; note: potency is the fitted concentration of half-maximal effect
# Outline: as §2
# [11] = qHTS of pediatric cancer cell lines to identify multiple opportunities for drug repurposing: Primary screen for SK-N-SH cells (AID 1347098); note: nearly all actives have a fitted effect of over 65% in size; note: potency is the fitted concentration of half-maximal effect
# Outline: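 Cells (500-1,000/well) rested 5 h, then received compounds for 48 h; metabolically active cells were measured by CellTiter-Glo luminescence. Final concentrations spanned up to 46 µM (MIPE, 11-point) or 0.59 nM-46 µM (NPC, 8-point) in primary screens, 11-point in follow-ups.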
# [12] = P-glycoprotein substrates identified in KB-8-5-11 adenocarcinoma cell line, qHTS therapeutic library screen (AID 1346987); note: nearly all actives have a fitted effect of over 65% in size; note: potency is the fitted concentration of half-maximal effect
# Outline: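 P-gp-mediated resistance screen: KB-8-5-11 cells treated 72 h with compounds in dose-response. CellTiter-Glo viability.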
Structure (SMILES),Potency [1],Potency [2],Potency [3],Potency [4],Potency [5],Potency [6],Potency [7],Potency [8],Potency [9],Potency [10],Potency [11],Potency [12]
COc1ccc(CN(CCN(C)C)c2ncccn2)cc1,inactive,inactive,inactive,inactive,inactive,inactive,inactive,inactive,inactive,inactive,inactive,–
NS(=O)(=O)c1ccc(Cl)c(S(N)(=O)=O)c1,–,inactive,inactive,inactive,inactive,–,inactive,inactive,inactive,–,inactive,inactive
CCN(CC)CCNC(=O)c1cc(Br)c(N)cc1OC,–,inactive,inactive,inactive,–,inactive,inactive,inactive,inactive,inactive,inactive,inactive
CCN(CC)CCOc1ccccc1C(=O)CCc1ccccc1,inactive,inactive,inactive,inactive,inactive,inactive,inactive,inactive,inactive,inactive,–,–
CCCCCCCCNC(C)C(O)c1ccc(SC(C)C)cc1 (stereo not drawn),–,inactive,–,–,–,16.8 µM (active),27.6 µM (active),–,–,23.7 µM (active),15.4 µM (active),11.6 µM (active)
Clc1cccc(C(c2ccc3nc[nH]c3c2)n2ccnc2)c1 (stereo not drawn),inactive,inactive,inactive,inactive,inactive,inactive,inactive,inactive,inactive,inactive,inactive,–
CCCCCCCCCCCCSCCOCCO,–,inactive,inactive,inactive,inactive,–,inactive,inactive,inactive,–,inactive,inactive
NC(=O)C1(N2CCCCC2)CCN(CCCC(=O)c2ccc(F)cc2)CC1,inactive,inactive,inactive,inactive,inactive,inactive,inactive,inactive,inactive,inactive,inactive,–
CCc1nn(CCCN2CCN(c3cccc(Cl)c3)CC2)c(=O)n1CCOc1ccccc1,–,inactive,–,–,–,–,–,inactive,–,–,–,10.3 µM (active)
Cc1ccc(-c2ncc(Cl)cc2-c2ccc(S(C)(=O)=O)cc2)cn1,inactive,inactive,inactive,inactive,inactive,–,inactive,inactive,inactive,inactive,–,–
CCCCOC(=O)CC(CC(=O)OCCCC)(OC(C)=O)C(=O)OCCCC,inactive,inactive,inactive,inactive,inactive,inactive,inactive,inactive,inactive,inactive,inactive,–
O=C(Oc1cccc2cccnc12)c1ccccc1,–,1.67 µM (active),–,inactive,0.001 µM (active),–,inactive,–,–,15 µM (active),–,inactive
CN(C)CCOC(c1ccc(Cl)cc1)c1ccccn1 (stereo not drawn),inactive,inactive,inactive,inactive,inactive,–,inactive,inactive,inactive,inactive,inactive,–
COc1ccc(C(Cl)=C(c2ccc(OC)cc2)c2ccc(OC)cc2)cc1,inactive,inactive,inactive,–,–,–,–,–,–,–,–,–
CN(CCCN1c2ccccc2CCc2ccccc21)CC(=O)c1ccc(Cl)cc1,inactive,inactive,inactive,inactive,inactive,inactive,inactive,inactive,inactive,inactive,–,–
COC(=O)C(c1ccccc1Cl)N1CCc2sccc2C1 (stereo not drawn),inactive,inactive,inactive,inactive,inactive,inactive,inactive,inactive,inactive,inactive,inactive,–
Nc1nc(Cl)nc2c1ncn2[C@@H]1O[C@H](CO)[C@@H](O)[C@@H]1F,4.47 µM (active),0.264 µM (active),0.422 µM (active),0.0266 µM (active),0.422 µM (active),0.0299 µM (active),0.309 µM (active),0.211 µM (active),inactive,–,–,–
CC(C(=O)O)c1cccc(Oc2ccccc2)c1 (stereo not drawn),–,inactive,inactive,inactive,–,inactive,inactive,inactive,inactive,inactive,inactive,inactive
OC(C#CCN1CCCC1)(c1ccccc1)c1ccccc1,inactive,inactive,inactive,inactive,inactive,inactive,inactive,inactive,inactive,inactive,inactive,–
NC(N)=NN=C(/C=C/c1ccc([N+](=O)[O-])o1)/C=C/c1ccc([N+](=O)[O-])o1,–,6.64 µM (active),10.6 µM (active),–,1.06 µM (active),–,11 µM (active),5.31 µM (active),–,–,3.86 µM (active),4.61 µM (active)
C#C[C@]1(O)CC[C@H]2[C@@H]3[C@H](C)CC4=C(CCC(=O)C4)[C@H]3CC[C@@]21C,inactive,inactive,inactive,inactive,inactive,–,inactive,inactive,inactive,inactive,inactive,–
O=C(O)P(=O)(O)O,inactive,inactive,inactive,inactive,inactive,inactive,inactive,inactive,inactive,–,inactive,–
O=C(CN1CCN(Cc2ccc3c(c2)OCO3)CC1)N1c2ccccc2Sc2ccccc21,inactive,inactive,inactive,inactive,inactive,inactive,inactive,inactive,inactive,inactive,inactive,–
